Assay results: PubChem BioAssay AID430 (Sanford-Burnham Center for Chemical Genomics, 2006)
Out of some 63,000 compounds screened, about 1,100 (1.7%) were called active. Rule as the data show it: active = cytotoxicity above about 50%; inactive = the rest. Many of the other results were omitted from the sample, so actives are more common in it than they were. Entries with a potency or affinity are not part of this list.

Assay: HPDE-C7 pancreatic duct cell viability loss – fluorescence, HTS (AID 430);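 also: cells exposed to compound for 48 hours before viability readout; 0% = vehicle and 100% = reference cytotoxic drug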
Settings: HPDE-C7 pancreatic duct cells viability, at 10 µM, hits give high values

Row | SMILES | cytotoxicity
1 | CC(OC(=O)c1cccc(NS(C)(=O)=O)c1)C(=O)Nc1ccc(N2CCOCC2)cc1 (stereo not given) | -30.2% (inactive)
2 | O=C(Nc1ccc(-c2noc(CCc3ccccc3)n2)cc1)c1cccnc1 | 58.7% (active)
3 | CCc1nnc(NC(=O)c2cnccn2)s1 | -17.9% (inactive)
4 | COc1ccc(-c2n[nH]c(C)c2-c2cnn(-c3ccccc3)c2)c(O)c1 | 36.4% (inactive)
5 | CCc1c(C)nc2ncnn2c1NCCc1ccc(OC)cc1 | 64.9% (active)
6 | CCOC(=O)c1ccccc1NC(=O)CN1CCC(n2nnc3cc(F)ccc32)CC1 | 13.5% (inactive)
7 | O=C(CSc1ccc2nnc(-c3ccccn3)n2n1)NCc1ccc2c(c1)OCO2 | -15.3% (inactive)
8 | Cc1nn(C)cc1C1C2=C(CC(C)(C)CC2=O)OC2=C1C(=O)CC(C)(C)C2 | -12.3% (inactive)
9 | O=C(CSc1ncn(-c2ccccc2)n1)Nc1nc2ccccc2s1 | 9.1% (inactive)
10 | COc1ccc(/C=N/n2cnnc2SCCO)cc1OC | -14.1% (inactive)
11 | COc1cc(-c2csc(N3CCOCC3)n2)cc(OC)c1OC | 4.3% (inactive)
12 | CN1CC2=Cc3ccccc3OC23Oc2ccccc2C=C3C1 | 58.3% (active)
13 | O=S(=O)(c1cc(C(F)(F)F)ccc1Cl)N1CCCCCC1 | -4% (inactive)
14 | COCCCNC(=O)CCCn1c(=O)[nH]c2ccccc2c1=O | -15.8% (inactive)
15 | O=C(c1ccco1)N1CCN(C(c2ccccc2)c2nnnn2Cc2cccs2)CC1 (stereo not given) | 7.3% (inactive)
16 | COc1ccc2c(C)nc(Nc3nc(C)cc(C)n3)nc2c1 | -4.7% (inactive)
17 | CCc1nnc(NC(=O)c2c(O)c3cccc4c3n(c2=O)CC4)s1 | 34.5% (inactive)
18 | COc1cccc(CN(C)C(=O)c2ccc(S(=O)(=O)N3CCCC3)cc2)c1OC | -5.4% (inactive)
19 | O=C(Cn1nnc(-c2cccc(C(F)(F)F)c2)n1)NC1CCCC1 | 8.5% (inactive)
20 | CC(C)CCn1nnnc1C(c1ccccc1F)N1CCC(C(N)=O)CC1 (stereo not given) | -13.3% (inactive)
21 | c1ccc(-c2nnc(-c3ccccn3)nn2)nc1 | 6.6% (inactive)
22 | O=C1N2CN(C(c3ccccc3)c3ccccc3)CN=C2SC1(CO)CO | -13.8% (inactive)
23 | O=C(CCNS(=O)(=O)c1cccc2nsnc12)N1CC(=O)N(CCc2ccccc2)C(=O)C1 | -14.8% (inactive)
24 | CCOC(=O)c1[nH]c(C)c(C(=O)Nc2ccc(C)cc2C)c1C | 51.9% (active)
25 | CC1(C)C2CC=C(/C=N/n3cnnc3)C1C2 (stereo not given) | -4.1% (inactive)

Row | SMILES | cytotoxicity
26 | COc1ccc(C(CC(=O)O)NC(=O)c2ccco2)cc1OC (stereo not given) | -6.5% (inactive)
27 | CC1(C)Cc2c(sc3c2c(=N)n(Cc2ccco2)c(=O)n3Cc2ccc(F)cc2)CO1 | 5.6% (inactive)
28 | COC(=O)c1ccc(CSc2nc(N3CCOCC3)c3c(c2C#N)CC(C)(C)OC3)o1 | 16.6% (inactive)
29 | COc1ccc(Cc2nc(-c3ccccc3)no2)cc1 | -1.1% (inactive)
30 | COc1ccc(CNC(=O)c2cc(-c3cccs3)on2)cc1 | 2.4% (inactive)
31 | CC1=C(C)SC(=C(C#N)c2nnc(N3CCOCC3)n2-c2ccccc2)S1 | 23.4% (inactive)
32 | CC(=O)N1CCN=C1SCc1ccc(Br)cc1 | 1.6% (inactive)
33 | CSc1nsc(SCc2ccc(F)cc2)n1 | -4.1% (inactive)
34 | Nn1c(Nc2ccccc2)nc2sc3c(c2c1=O)CCC3 | 57.6% (active)
35 | COc1ccc(CN2CCN(S(=O)(=O)c3ccccc3)CC2)c(OC)c1 | -0.4% (inactive)
36 | CCOC(=O)c1sc2c(c1C)c(=O)c(C(=O)OCC)cn2CC | 1.7% (inactive)
37 | CCn1c(CNC(=O)C(C)(C)C)nc2ccccc21 | -1.1% (inactive)
38 | COc1ccc(-c2cn3c(n2)CCC3)cc1 | 14.1% (inactive)
39 | Cc1occc1C(=O)Nc1cccnc1 | -15.1% (inactive)
40 | COc1ccc(-c2nnc3n2N=C(c2ccccc2)CS3)cc1OC | -2.9% (inactive)
41 | CN(CC(=O)NC1CCCc2ccccc21)S(=O)(=O)c1ccc2c(c1)c(=O)n(C)c(=O)n2C (stereo not given) | -10.5% (inactive)
42 | COc1cccc(NC(=O)CNC(=O)c2ccc(F)cc2)c1 | -1% (inactive)
43 | CCOC(=O)C1=C(CSc2nc(-c3ccncc3)ccc2C#N)OC(N)=C(C#N)C1c1cccnc1 (stereo not given) | 4% (inactive)
44 | O=C(COc1ccccc1)N(Cc1ccco1)C1CCS(=O)(=O)C1 (stereo not given) | -19.1% (inactive)
45 | O=C(c1ccco1)N1CCN(c2ncnc3c2cnn3-c2ccccc2)CC1 | -6.3% (inactive)
46 | CCOC(=O)c1ccc(N=c2sc(C(=O)OC)cc(=O)n2Cc2ccco2)cc1 | 116% (active)
47 | CC(=O)N1c2ccccc2N(Cc2ccc(C)cc2C)C(=O)C1(C)C | 58.4% (active)
48 | Cc1nn(-c2nc3ccccc3s2)c(N)c1-c1ccccc1 | 6.1% (inactive)
49 | Cc1c(-c2nc(N)nc(Nc3ccccc3F)n2)oc2ccccc12 | 15% (inactive)
50 | COc1ccc(CN(CC2CCCO2)S(=O)(=O)c2ccc(C(=O)O)cc2)cc1OC (stereo not given) | 8.1% (inactive)

Row | SMILES | cytotoxicity
51 | O=C(NCc1ccc(F)cc1)c1ccc(CS(=O)(=O)Cc2ccccc2F)o1 | -13.3% (inactive)
52 | O=C(Nc1c(C(=O)N2CCCCC2)cnn1-c1ccccc1)c1ccco1 | -10.4% (inactive)
53 | CCOc1ccc(N2CC(C(=O)Nc3ccccc3OC)CC2=O)cc1 (stereo not given) | -2.5% (inactive)
54 | C(=C\c1ccccc1)/CSc1nnc(-c2cnccn2)n1Cc1ccco1 | -10.9% (inactive)
55 | CCNC(=O)C1CC(=O)N(Cc2ccc3c(c2)OCO3)C(=Nc2ccc(F)cc2)S1 (stereo not given) | 50.6% (active)
56 | CCCS(=O)(=O)N1CCC(C(=O)NCCN2CCCC2)CC1 | 2.1% (inactive)
57 | CCN(CC)C(=O)N1CCC(NC(=O)Cc2ccccc2)CC1 | -6.6% (inactive)
58 | CCCCCCc1cc2cc(C(=O)NC)c(=N)oc2cc1O | 19.4% (inactive)
59 | CCCCOC(=O)C1Cc2ccccc2C(=O)O1 (stereo not given) | -4.8% (inactive)
60 | CCOc1ccc2nc(C(C)O)[nH]c2c1 (stereo not given) | -5.7% (inactive)
61 | CCOc1cc(C(=O)NCCOC)ccc1OC | -6.6% (inactive)
62 | COc1ccc(F)cc1CN1CCN(c2cc(C)nc3c4c(C)cc(C)nc4nn23)CC1 | 9.9% (inactive)
63 | COc1ccc(-c2nnc3sc(-c4cccs4)nn23)cc1OC | 20.2% (inactive)
64 | CCOC(=O)/C=C1\SCC(=O)N1CC(=O)Nc1ccccc1OC(F)F | 2.3% (inactive)
65 | Fc1ccc(Br)cc1C1C=C(c2ccc(Br)s2)Nc2ncnn21 (stereo not given) | 55% (active)
66 | CN(C)/C=c1\sc2c(C#N)cc(C(=O)c3ccc(Br)cc3)n2c1=O | -29.6% (inactive)
67 | CCOC(=O)CCn1nc(-c2ccccc2)cc1N | -7.8% (inactive)
68 | Cc1cc(=O)oc2cc(OCC3CC(c4ccc(N(C)C)cc4)=NO3)ccc12 (stereo not given) | -19% (inactive)
69 | O=C(CN(C1CC1)S(=O)(=O)c1ccc(S(=O)(=O)N2CCCCCC2)cc1)Nc1ccccc1 | 7.4% (inactive)
70 | COc1ccc(CNC(=O)CSc2nnc(C)s2)cc1 | -6.3% (inactive)
71 | CN1CCN(C2=Nc3ccccc3Oc3ccc(Cl)cc32)CC1 | 10.6% (inactive)
72 | O=C(Nn1cnnc1)c1cc(-c2ccccn2)nc2ccccc12 | 2.7% (inactive)
73 | COc1ccc(C2C(C#N)=C(SC)NC3=C2C(=O)CC(C)(C)C3)cc1 (stereo not given) | -11.2% (inactive)
74 | CCNC(=O)C1CC(=O)N(c2ccc(Br)cc2)C1 (stereo not given) | -12.4% (inactive)
75 | Cc1ccc(C(=O)Nc2ccccc2N2CCN(C(=O)C(C)C)CC2)cc1C | -15% (inactive)

Row | SMILES | cytotoxicity
76 | CCOC(=O)c1cccc(S(=O)(=O)N(CCO)Cc2cc3cc(OC)c(OC)cc3[nH]c2=O)c1 | -19.4% (inactive)
77 | C=C(c1ccc(O)cc1)c1ccc(O)cc1 | -12.8% (inactive)
78 | Cc1nn(-c2ccccc2)c2c1C1(C(=O)N(C)c3ccccc31)N(c1ccccc1)C(=O)N2 (stereo not given) | -21.2% (inactive)
79 | COc1ccc2c(c1)C=CC1(O2)N(CCO)c2ccccc2C1(C)C (stereo not given) | 32.6% (inactive)
80 | Cc1cc(C)c2cc(C#N)c(SCC(=O)NCC3CCCO3)nc2c1 (stereo not given) | -15.1% (inactive)
81 | O=C(O)C1CCCCC1C(=O)OCCCCOC(=O)C1CCCCC1C(=O)O (stereo not given) | 3.9% (inactive)
82 | CC1(C)Cc2c(sc3nc(SCC(=O)NCc4ccco4)n(-c4ccccc4)c(=O)c23)CS1 | 3.1% (inactive)
83 | O=C(Nc1nnc(-c2ccccc2)o1)Nc1ccccc1Cl | 22.1% (inactive)
84 | Cc1ccc(O)c(-c2cc(C(=O)Nc3ccc(S(=O)(=O)N4CC(C)OC(C)C4)cc3)[nH]n2)c1 (stereo not given) | -29.9% (inactive)
85 | CCOC(=O)c1[nH]c(C)c(C(=O)Nc2ccc(Cl)cc2)c1C | -8.4% (inactive)
86 | CC1=C(C(=O)OCc2ccccc2)C(c2ccc(C)o2)C2=C(CCCC2=O)N1 (stereo not given) | 54.4% (active)
87 | c1ccc2c(c1)oc1c(NCCN3CCOCC3)ncnc12 | 6.2% (inactive)
88 | COC(=O)c1ccc(C(=O)OC)c(NC(=O)c2cnc3n(c2=O)CCS3)c1 | -7.2% (inactive)
89 | Nc1c(C(=O)NCCN2CCOCC2)c2nc3ccccc3nc2n1CCc1ccccc1F | 0.5% (inactive)
90 | Cc1cccc(-c2nnc(NC(=O)c3ccc(Cl)cc3)o2)c1 | 79.5% (active)
91 | O=C(CN1C(=O)c2ccccc2S1(=O)=O)Nc1ccc(S(=O)(=O)N2CCCCC2)cc1 | -22% (inactive)
92 | C=C(C)COc1ccc(-c2n[nH]c(C)c2Oc2ccccc2OC)c(O)c1 | 61.3% (active)
93 | Cc1ccsc1-c1nc(CSCC(=O)NCc2ccc3c(c2)OCO3)c(C)o1 | 5.8% (inactive)
94 | Cc1ccc(Nc2nc(N3CCOCC3)c3ccccc3n2)cc1 | 30.7% (inactive)
95 | CN1C(=O)C(O)(CC(=O)c2cccc(-n3cccc3)c2)c2ccccc21 (stereo not given) | -0.5% (inactive)
96 | Cc1ccc(Cl)cc1N1CCN(C(=O)c2cc3c(=O)n(C)c4ccccc4c3n2C)CC1 | 59.5% (active)
97 | Cc1nc(NC(=O)C2CC2)sc1C(=O)N1CCCCC1 | 11.8% (inactive)
98 | CCCn1c(=O)c(C(=O)Nc2nnc(C)s2)c(O)c2ccccc21 | 75.2% (active)
99 | CCOC(=O)N1CCN(c2ccc(C(=O)c3ccccc3)cc2F)CC1 | 7% (inactive)
100 | COc1ccc2c(c1)c(C(O)CN1CCC3(CC1)OCCO3)c(C)n2C (stereo not given) | 9% (inactive)
